Test results published in PubChem BioAssay AID1159580 (chemical genetic matrix, 2015).
Several values for one entry are separate records, joined by “and”; a condition that tells them apart may be missing. Identical values can stand only once. In all, about 5,500 compounds went through this assay and about 2,000 (36%) were called active. Another 18% or so got no clear call; they are omitted. Rule as the data show it: active = normalized growth mostly below about 0.91 (no sharp cut-off); inconclusive = no clear call, values can overlap the other calls; inactive = mostly above about 0.92. The list shows a part of the results.

Assay: chemical genetic growth profiling, strain panel (AID 1159580);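 also: tested at 20 µM; growth read once vehicle control cultures reached saturation at 30 °C; 1 = growth at the plate median or of vehicle wells; lower values mean less growth of the strain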
Details: growth OD

Measured: normalized growth

CN(C)CCC=C1c2ccccc2CCc2ccccc21
active: S. cerevisiae deletion strains, locus YNL209W, strain ssb2, stronger effect = lower value 0.897
inactive: S. cerevisiae deletion strains, locus YJR066W, strain TOR1, stronger effect = lower value 0.983 | S. cerevisiae deletion strains, locus YJR075W, strain HOC1, stronger effect = lower value 0.981 | S. cerevisiae deletion strains, locus YKL009W, strain mrt4, stronger effect = lower value 0.998 | S. cerevisiae deletion strains, locus YKL068W, stronger effect = lower value 0.998 | S. cerevisiae deletion strains, locus YKL085W, strain MDH1 (second series), stronger effect = lower value 0.996 | S. cerevisiae deletion strains, locus YKL085W, strain MDH1, stronger effect = lower value 0.996 | S. cerevisiae deletion strains, locus YKL160W, strain elf1, stronger effect = lower value 1.01 | S. cerevisiae deletion strains, locus YKL190W, strain CNB1, stronger effect = lower value 1.01 | S. cerevisiae deletion strains, locus YKR001C, strain vps1, stronger effect = lower value 0.985 | S. cerevisiae deletion strains, locus YKR026C, strain gcn3, stronger effect = lower value 0.998 | S. cerevisiae deletion strains, locus YKR091W, strain srl3, stronger effect = lower value 0.964 | S. cerevisiae deletion strains, locus YLL001W, strain dnm1, stronger effect = lower value 1.02 | S. cerevisiae deletion strains, locus YLL026W, stronger effect = lower value 1 | S. cerevisiae deletion strains, locus YLL041C, strain sdh2, stronger effect = lower value 0.986 | S. cerevisiae deletion strains, locus YLR027C, strain aat2, stronger effect = lower value 0.997 | S. cerevisiae deletion strains, locus YLR039C, strain RIC1, stronger effect = lower value 1.05 | S. cerevisiae deletion strains, locus YLR058C, strain SHM2, stronger effect = lower value 1.01 | S. cerevisiae deletion strains, locus YLR102C, strain apc9, stronger effect = lower value 0.987 | S. cerevisiae deletion strains, locus YLR113W, strain HOG1, stronger effect = lower value 1.02 | S. cerevisiae deletion strains, locus YLR221C, strain rsa3, stronger effect = lower value 0.94 | S. cerevisiae deletion strains, locus YLR258W, strain gsy2, stronger effect = lower value 0.972 | S. cerevisiae deletion strains, locus YLR262C, strain YPT6 (second series), stronger effect = lower value 1.06 | S. cerevisiae deletion strains, locus YLR262C, strain YPT6, stronger effect = lower value 1.1 | S. cerevisiae deletion strains, locus YLR268W, strain sec22, stronger effect = lower value 0.998 | S. cerevisiae deletion strains, locus YLR320W, strain mms22, stronger effect = lower value 0.95 | S. cerevisiae deletion strains, locus YLR330W, strain CHS5, stronger effect = lower value 1.01 | S. cerevisiae deletion strains, locus YLR342W, strain FKS1 (second series), stronger effect = lower value 0.981 | S. cerevisiae deletion strains, locus YLR342W, strain FKS1, stronger effect = lower value 0.963 | S. cerevisiae deletion strains, locus YLR357W, strain rsc2, stronger effect = lower value 0.92 | S. cerevisiae deletion strains, locus YLR370C, strain arc18, stronger effect = lower value 0.956 | S. cerevisiae deletion strains, locus YLR371W, strain rom2, stronger effect = lower value 1 | S. cerevisiae deletion strains, locus YLR384C, strain iki3, stronger effect = lower value 0.988 | S. cerevisiae deletion strains, locus YLR418C, strain cdc73, stronger effect = lower value 0.985 | S. cerevisiae deletion strains, locus YML016C, strain PPZ1, stronger effect = lower value 1 | S. cerevisiae deletion strains, locus YML032C, strain rad52, stronger effect = lower value 0.993 | S. cerevisiae deletion strains, locus YML120C, strain ndi1, stronger effect = lower value 0.986 | S. cerevisiae deletion strains, locus YML124C, strain tub3, stronger effect = lower value 0.99 | S. cerevisiae deletion strains, locus YMR058W, strain fet3, stronger effect = lower value 0.979 | S. cerevisiae deletion strains, locus YMR078C, strain ctf18, stronger effect = lower value 1 | S. cerevisiae deletion strains, locus YMR125W, strain sto1, stronger effect = lower value 0.924 | S. cerevisiae deletion strains, locus YMR129W, stronger effect = lower value 0.971 | S. cerevisiae deletion strains, locus YMR205C, strain PFK2, stronger effect = lower value 0.995 | S. cerevisiae deletion strains, locus YMR223W, strain ubp8, stronger effect = lower value 1 | S. cerevisiae deletion strains, locus YMR231W, strain pep5, stronger effect = lower value 0.987 | S. cerevisiae deletion strains, locus YMR263W, strain SAP30, stronger effect = lower value 1.01 and 1.02 | S. cerevisiae deletion strains, locus YMR307W, strain GAS1, stronger effect = lower value 1.04 and 1.01 | S. cerevisiae deletion strains, locus YNL067W, strain RPL9B, stronger effect = lower value 1.01 | S. cerevisiae deletion strains, locus YNL071W, strain lat1, stronger effect = lower value 0.998 | S. cerevisiae deletion strains, locus YNL153C, strain GIM3, stronger effect = lower value 1 and 0.972 | S. cerevisiae deletion strains, locus YNL175C, strain NOP13, stronger effect = lower value 1.01 | S. cerevisiae deletion strains, locus YNL183C, strain NPR1, stronger effect = lower value 0.998 | S. cerevisiae deletion strains, locus YNL197C, strain WHI3, stronger effect = lower value 1.06 | S. cerevisiae deletion strains, locus YNL224C, strain SQS1, stronger effect = lower value 1.03 | S. cerevisiae deletion strains, locus YNL233W, strain BNI4, stronger effect = lower value 1.01 | S. cerevisiae deletion strains, locus YNL248C, strain rpa49, stronger effect = lower value 0.915 | S. cerevisiae deletion strains, locus YNL250W, strain rad50, stronger effect = lower value 0.995 | S. cerevisiae deletion strains, locus YNL271C, strain bni1, stronger effect = lower value 1 | S. cerevisiae deletion strains, locus YNL298W, strain CLA4, stronger effect = lower value 0.991 | S. cerevisiae deletion strains, locus YNL307C, strain MCK1, stronger effect = lower value 0.999 | S. cerevisiae deletion strains, locus YNL322C, strain KRE1 (second series), stronger effect = lower value 0.997 | S. cerevisiae deletion strains, locus YNL322C, strain KRE1, stronger effect = lower value 1.01 | S. cerevisiae deletion strains, locus YNR049C, strain mso1, stronger effect = lower value 0.974 | S. cerevisiae deletion strains, locus YNR052C, strain pop2, stronger effect = lower value 0.998 | S. cerevisiae deletion strains, locus YOL012C, strain htz1 1.09 | S. cerevisiae deletion strains, locus YOL147C, strain pex11, stronger effect = lower value 1 | S. cerevisiae deletion strains, locus YOR001W, strain rrp6, stronger effect = lower value 0.971 | S. cerevisiae deletion strains, locus YOR061W, strain CKA2, stronger effect = lower value 1.01 | S. cerevisiae deletion strains, locus YOR069W, strain VPS5, stronger effect = lower value 1.01 | S. cerevisiae deletion strains, locus YOR070C, strain gyp1, stronger effect = lower value 0.975 | S. cerevisiae deletion strains, locus YOR080W, strain dia2, stronger effect = lower value 0.987 | S. cerevisiae deletion strains, locus YOR083W, strain WHI5 (second series), stronger effect = lower value 1.08 | S. cerevisiae deletion strains, locus YOR083W, strain WHI5, stronger effect = lower value 0.975 | S. cerevisiae deletion strains, locus YOR106W, strain vam3, stronger effect = lower value 0.96 | S. cerevisiae deletion strains, locus YOR136W, strain idh2, stronger effect = lower value 0.984 | S. cerevisiae deletion strains, locus YOR144C, strain elg1, stronger effect = lower value 0.977 | S. cerevisiae deletion strains, locus YOR184W, strain ser1, stronger effect = lower value 0.991 | S. cerevisiae deletion strains, locus YOR231W, strain MKK1, stronger effect = lower value 1.05 | S. cerevisiae deletion strains, locus YOR265W, strain rbl2, stronger effect = lower value 0.98 | S. cerevisiae deletion strains, locus YOR270C, strain vph1, stronger effect = lower value 0.87 | S. cerevisiae deletion strains, locus YOR290C, strain snf2, stronger effect = lower value 0.938 | S. cerevisiae deletion strains, locus YOR316C, strain cot1, stronger effect = lower value 0.993 | S. cerevisiae deletion strains, locus YPL051W, strain arl3, stronger effect = lower value 0.957 | S. cerevisiae deletion strains, locus YPL078C, strain atp4, stronger effect = lower value 0.994 | S. cerevisiae deletion strains, locus YPL106C, strain sse1, stronger effect = lower value 0.987 | S. cerevisiae deletion strains, locus YPL240C, strain hsp82, stronger effect = lower value 0.991 | S. cerevisiae deletion strains, locus YPL256C, strain CLN2, stronger effect = lower value 1.06 | S. cerevisiae deletion strains, locus YPR119W, strain clb2, stronger effect = lower value 1 | S. cerevisiae deletion strains, locus YPR141C, strain kar3, stronger effect = lower value 1 | S. cerevisiae deletion strains, locus YPR163C, strain tif3, stronger effect = lower value 0.999 | S. cerevisiae deletion strains, locus YPR167C, strain met16, stronger effect = lower value 1 | S. cerevisiae deletion strains, strain wtn01, stronger effect = lower value 0.982 | S. cerevisiae strains, strain wild type, stronger effect = lower value 1.01
